# Most compounds without a hit are left out; they make up all but 9.4% or so of the library.
# IMPase cell inh: membrane-permeable compound that blocks inositol monophosphatase; P97697; CHO-M1 cells, IP1 accumulation, HTRF TR-FRET ratio; 120,000 tested, under 10 active; inhibition (IP1 accumulation), % at 46.1 µM; active = well fitted curve in the direction sought with a large enough effect in the signal ratio, not every such curve was filed as active; inconclusive = small, poorly fitted or top-dose-only effect, or a change in a side signal; inactive = no such curve, though single readings can be large or run the other way; the % refers to the signal ratio;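 also: cells stimulated with carbachol in lithium chloride buffer; plate controls were DMSO basal wells for no effect and reference inhibitor wells for full effect; higher means more IMPase inhibition seen as more IP1 and lower FRET ratio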
# Target sequence (P97697 whole entry, looked up): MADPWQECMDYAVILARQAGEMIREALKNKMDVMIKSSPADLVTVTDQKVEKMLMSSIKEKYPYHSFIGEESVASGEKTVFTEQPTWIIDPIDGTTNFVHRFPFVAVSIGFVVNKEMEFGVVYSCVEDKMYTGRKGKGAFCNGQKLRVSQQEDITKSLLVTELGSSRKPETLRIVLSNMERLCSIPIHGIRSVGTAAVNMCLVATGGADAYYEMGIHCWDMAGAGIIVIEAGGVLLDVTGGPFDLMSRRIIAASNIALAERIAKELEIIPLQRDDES
#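 CHO-M1, 2000 cells/well, cultured 16–30 h; cpd up to 46 uM; carbachol (50 uM solution, stimulation buffer w/ 50 mM LiCl, pH 7.4), 30 min 37C; IP-One TR-FRET, 10 min RT; Ex 320/Em 665, 620; Hill-fit AC50.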
# IMPase Li cell: cell-permeable IMPase inhibitors with lithium potentiation. CHO-M1 cells, IP1 TR-FRET (IP-One), carbachol + lithium. Potency, µM (series often up to 59.4 µM), for the others: at the highest dose activity, negative = IMPase inhibition, most hits filed as inhibitors. 210,000 tested, 0.35% active. AID 1457;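 also: IP1 builds up when IMPase is blocked and the TR-FRET signal falls; potency is read from the fitted curve at half-maximal effect; plate controls were basal vehicle for no effect and high inhibitor control for full effect; nearly all actives have a fitted effect of over 50% in size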
#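 CHO cells stably expressing M1 receptor (2000/well) were cultured 16–30 h, then exposed to compounds with a small lithium addition for 30 min at 37C. IP1 was measured by TR-FRET competition; AC50 from Hill fits.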
# ALDH1A1 inh: inhibitors of human aldehyde dehydrogenase 1A1; P00352; Purified ALDH1A1, NADH fluorescence, propionaldehyde substrate; Potency, µM (titrated, usually from 75.3 µM), inactives show at the top dose activity, negative = inhibition, usual class: inhibitors; 220,000 tested, 7.3% active; AID 1030; active = well fitted inhibition curve with a large enough effect, not every such curve was filed as active; inconclusive = small, poorly fitted or top-dose-only effect, or another doubt; inactive = no such curve, though single readings can be large or run the other way;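 also: potency is read from the fitted curve at half-maximal effect; plate controls were no enzyme wells and a reference inhibitor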
# HPGD block: inhibitors of human 15-hydroxyprostaglandin dehydrogenase (HPGD). Potency, µM, for the others: at the top dose activity change, negative = inhibition, hits mostly inhibitors. 150,000 tested, 4.3% active. purified HPGD, NADH fluorescence kinetic, PGE2 substrate. P15428; active = well fitted inhibition curve with a large enough effect, not every such curve was filed as active; inconclusive = small, poorly fitted or top-dose-only effect, or another doubt; inactive = no such curve, though single readings can be large or run the other way; also: potency is read from the fitted curve at half-maximal effect; % is scaled to controls: 0 for no effect and ±100 for the full control effect
# Target sequence (P15428 whole entry, looked up): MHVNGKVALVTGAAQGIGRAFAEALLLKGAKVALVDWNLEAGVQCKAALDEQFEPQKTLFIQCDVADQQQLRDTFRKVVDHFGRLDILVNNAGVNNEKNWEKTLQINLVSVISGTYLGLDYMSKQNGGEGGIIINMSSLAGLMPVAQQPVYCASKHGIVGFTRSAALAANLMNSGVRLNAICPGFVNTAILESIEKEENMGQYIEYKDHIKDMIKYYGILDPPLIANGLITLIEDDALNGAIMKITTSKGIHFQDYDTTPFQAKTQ
#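 20 nM HPGD preincubated 15 min at room temperature with compound in 50 mM Tris-HCl pH 8, 0.01% Tween 20. Started with 1 mM NAD+ and 30 uM prostaglandin E2; NADH fluorescence (360/450 nm) read 5 times over 30-s intervals, last minus first.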
# HTT aggregate: inhibitors of mutant huntingtin aggregate formation in PC12 cells. PC12 HttQ103-GFP aggregates, Acumen cytometry, 40 h. 220,000 tested, 1.1% active. Potency, µM (highest dose often 46.1 µM), without a hit: at the highest dose activity change, negative = inhibition, usual class: inhibitors; also: potency is read from the fitted curve at half-maximal effect; % is scaled to controls: 0 for no effect and ±100 for the full control effect; nearly all actives have a fitted effect of over 60% in size
#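 Ecdysone-promoter PC12 model expressing HTT exon 1 Q103 fused to GFP, induced by tebufenozide at 100 nM final. Compounds titrated; aggregates sized 1–25 µm scored on a 488 nm laser cytometer.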
# HTT cytoprotect: Huntington cell model cytoprotection by ATP luminescence. Potency, µM (top dose mostly 56.4 µM), without a hit: cytoprotection (ATP increase), hits mostly activators. PC12 HTT-Q103 induced, cytoprotection, ATP luminescence, 40 h. 230,000 tested, 0.14% active; also: potency is read from the fitted curve at half-maximal effect; % of control where 0% means no effect; nearly all actives have a fitted effect of over 45% in size
#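 ATP quantification (ATPlite) reports survival of PC12 cells in which tebufenozide, 100 nM final, switches on Htt exon 1 with 103 glutamines linked to GFP; compounds are titrated.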
# Starred values were filed as active, the others as inactive; ? = inconclusive; nt = not tested or not shown; ! = not active in a repeat; [ ] = dose if it differs, or a comment. Unless noted, calls follow the shape of the dose curve; as a rule, active = well fitted curve in the direction sought with a large enough effect; inconclusive = small, poorly fitted or top-dose-only effect, or another doubt; inactive = no such curve, though single readings can be large; an effect the other way counts as inactive or inconclusive.
SMILES,IMPase cell inh,IMPase Li cell,ALDH1A1 inh,HPGD block,HTT aggregate,HTT cytoprotect
CC(=O)c1cccc(N(CC(=O)N2CCCCC2)S(C)(=O)=O)c1,-4.1,-2.0%[38.3 µM],0.7%,-3.8%,-6.4%,-12.6%
COC(=O)c1sc2ccccc2c1N,-10.1,6.4%[38.3 µM],?,?,-10.9%,-6.3%
Cc1c(C(=O)NCC2COc3ccccc3O2)oc2ccc(S(=O)(=O)N3CCOCC3)cc12 (configuration not stated),15.2,23.0%,-11.9%,-26.2%,?,15.0%[10 µM]
Cc1ccc(NC(=O)COc2ccc(-c3nn(C)c(=O)c4ccccc34)cc2)c(C)c1,4.4,nt,nt,nt,nt,nt
CC(C)(C)NC(=O)NC(=O)CN1CCN(c2ccc(O)cc2)CC1,nt,10.1%,22.4µM*,nt,-17.9%,-32.7%
COc1ccc(CNn2c(-c3cccs3)nc3ccccc3c2=O)cc1OC,nt,8.7%,25.1µM*,nt,?,-181.5%
CCOC(=O)c1cc(C(=O)OCC)c2cc(Br)ccc2n1,?,10µM*,?,-24.4%,-7.7%,1.1%
CC(C)OC(=O)NC(C)(C)COC(=O)Nc1cccc(Cl)c1,7.9,6.7%,-2.1%,1.3%,0.7%,-1.8%[10 µM]
CCOC(N)=O,nt,2.2%,-8.4%,-4.2%,-4.5%,14.7%
CCCCn1c(CCn2nc(C)c(Br)c2C)n[nH]c1=S,6.5,-0.1%[38.3 µM],-9.8%,22.4µM*,8.6%,11.9%
O=C(O)[C@H](O)[C@@H](O)[C@H](O)[C@H](O)CO,nt,nt,nt,nt,7.0%,?
O=C(N/C(=C\c1cccc([N+](=O)[O-])c1)C(=O)N1CCCCC1)c1cccs1,20.5,-1.6%,20µM*,-4.5%,5.6%,14.9%[10 µM]
Cc1ccc(C)n1-c1cccc(NC(=O)c2ccccc2)c1,nt,2.7%,12.3%,-10.3%,17.7%,8.3%[0.074 µM]
Oc1oc(-c2ccco2)nc1C=Nc1cccc(Cl)c1,8.2,14.2%[38.3 µM],-11.4%,-1.8%,-15.2%,-6.1%
CC(C)C[C@@H](CC(=O)N[C@@H](CCC(=O)O)CC(=O)O)NC(=O)[C@@H]1CNCC[C@H]1NC(=O)C[C@H](CCCN)NC(=O)C[C@H](Cc1ccccc1)NC(=O)[C@@H]1CNCC[C@H]1N,nt,12.3%,-7.0%,-11.3%,nt,-14.3%[1.9 µM]
Cc1cccc(C)c1-n1c(C)cc(/C=C2\NC(=O)NC2=O)c1C,12.8,17.2%,15.8µM*,?,-16.5%,1.4%[10 µM]
O=C(N/N=C/c1ccccc1OC(=O)c1ccc2c(c1)OCO2)c1ccccc1,nt,8.8%,?,-12.4%,5.01µM*,-73.4%[10 µM]
COC(=O)c1c(C)n(-c2ccc(OC)cc2)c2ccc(O)cc12,2.4,26.8%[38.3 µM],-8.7%,?,11.2µM*,-15.3%
O=C(NC1=NCCS1)c1ccc2c(c1)C(=O)N(Cc1ccco1)C2=O,-6.5,10.1%[38.3 µM],15.8µM*,-15.5%,7.9%,-2.9%
CCNC(=S)Nc1ccc(N2CCCCC2)cc1,nt,-2.7%,25.1µM*,nt,-12.1%,?
COc1cc2c3cc1Oc1c(OC)c(OC)cc4c1[C@@H](Cc1ccc(O)c(c1)Oc1ccc(cc1)C[C@@H]3N(C)CC2)CN(C)C4,nt,4.2%,-5.6%[13.5 µM],-10.1%,nt,0.6%[10 µM]
CCOC(=O)c1ccc[n+](C(C)C(=O)c2ccc(-c3ccccc3)cc2)c1 (configuration not stated),nt,14.2%,5.62µM*,-9.2%,?,6.3%[10 µM]
O=C(Nc1ccccc1)C1CCCCC1,5.6,1.8%,7.6%,25.1µM*,-15.8%,-19.8%[10 µM]
CN1C(c2ccc(F)cc2)=CS/C1=C(/C#N)c1nnc(N2CCOCC2)n1-c1ccccc1,nt,3.0%,0.794µM*,-2.6%,5.7%,32.3%[10 µM]
O=c1[nH]c(/C(Cl)=C/c2c(F)cccc2Cl)nc2cc(Cl)ccc12,nt,-4.6%,0.5%,?,-13.3%,14.2%[10 µM]
CC(C)CN(CC#N)CC(C)C,nt,-2.1%,7.2%[13.5 µM],-8.5%,nt,-10.6%[10 µM]
N#Cc1c2c(c[nH]c1=O)CCN2Cc1ccccc1,2.0,0.6%,1.9%,?,-9.1%,10.1%[10 µM]
O=C(O)c1cc(-c2ccco2)nc2ccc(Br)cc12,?,10µM*!,3.98µM*!,?,-18.1%,1.5%[1.9 µM]
CN(C)CCSCCO,nt,5.7%,10.7%[13.5 µM],-2.8%,nt,15.4%[10 µM]
O=C1/C(=C/c2ccccc2O)SC(=S)N1Cc1cccnc1,nt,-5.2%,7.51µM*,2.82µM*,9.0%,-28.0%[10 µM]

# Screening data deposited in PubChem by National Center for Advancing Translational Sciences (NCATS).
